Compound activity: PubChem, several laboratories
Y pestis TopoI – inhibitors of Yersinia pestis topoisomerase I | 360,000 tested, 0.064% active | activity, % at 10 µM | Y. pestis Topo-I cleavage product accumulation, plate reader; in the data active = activity above about 50%, passing the limit was not always enough
CCHF vOTU inh – CCHFV vOTU protease inhibition; Pep-AMC fluorescence; inhibition, % at 11.5 µM; 370,000 tested, 0.55% active; AID 651958; in the data active = inhibition above about 30%; note: 0% = vehicle wells with enzyme and 100% = no enzyme wells
DUSP3 inh – blocks human VHR1 dual specificity phosphatase; recombinant VHR phosphatase, pNPP absorbance; AID 1654; inhibition, % at 13.3 µM; 290,000 tested, 0.52% active; P51452; in the data active = inhibition above about 50%
Target sequence (P51452 whole entry, looked up): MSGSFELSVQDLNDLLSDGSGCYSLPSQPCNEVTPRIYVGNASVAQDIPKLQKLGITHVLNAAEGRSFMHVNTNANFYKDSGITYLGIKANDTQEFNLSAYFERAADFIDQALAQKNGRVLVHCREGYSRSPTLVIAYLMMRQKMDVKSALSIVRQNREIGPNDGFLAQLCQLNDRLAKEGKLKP
BH1578 lux ind – quorum light induction in luxS cqsA deficient V. cholerae | AID 588436 | activation, % at 18.7 µM | V. cholerae BH1578 lux reporter, luminescence, 6 h | 350,000 tested, 0.16% active; in the data active = activation mostly above about 9.7%, no sharp cut-off
PrPC TRFRET – cell surface PrPC inhibition, primary TR-FRET screen; AID 720596; P04156; 370,000 tested, 0.43% active; TR-FRET read-out; inhibition, % at 13.8 µM; in the data active = inhibition above about 24%; note: 0% = median of the test wells and 100% = reference compound wells
MazF activator – MazEF (E. coli) toxin RNase activation; AID 504720; 350,000 tested, 0.32% active; activation, % at 20 µM; P0AE70; FAM/BHQ RNA-DNA oligo cleavage fluorescence, 5 h; in the data active = activation above about 50%
Target sequence (P0AE70 whole entry, looked up): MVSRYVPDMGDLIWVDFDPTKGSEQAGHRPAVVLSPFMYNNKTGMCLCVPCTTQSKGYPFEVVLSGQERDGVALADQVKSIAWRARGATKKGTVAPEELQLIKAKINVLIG
* marks the source's active call; other numbers are inactive results; i = inactive; x = not tested or not shown; + = active, no number. In the library only some 1.8% were active in any assay of this set; here they are far more common.

SMILES	Y pestis TopoI	CCHF vOTU inh	DUSP3 inh	BH1578 lux ind	PrPC TRFRET	MazF activator
COC(=O)CCC(=O)OC1(C)C(=O)C2=CN(CCCCO)C(c3ccc(OC)cc3)=CC2=C(Br)C1=O (centres undefined)	x	x	-6.6	x	x	x
N#C/C(=C(/O)CCl)c1nc2ccccc2[nH]1	0.1	-19.3	15.5	-0.8	26.8*	-14.8
CCCS(=O)(=O)N1CCCC(C(=O)NCCCN(CC)c2cccc(C)c2)C1 (centres undefined)	22.5	18.2	24.2	+	11.8	2.0
O=C(O)c1cccc(-c2ccc(/C=c3/sc4nc5ccccc5n4c3=O)o2)c1	-2.3	-2.2	x	i	8.0	580.8*
CCN(CC)c1ccc(-c2c(C#N)c(N)nc(OC)c2C#N)cc1	-5.5	-13.6	9.9	i	10.1	75.4*
Cc1ccccc1S(=O)(=O)Cc1ccc(C(=O)NCCCN2CCC(C)CC2)o1	1.4	2.2	56.8*	i	7.2	6.0
Cc1ccc2c(Cl)cc(Cl)c(OCC(=O)O)c2n1	6.1	1.3	56.2*	i	-5.9	0.7
Cc1oc(-c2ccccc2F)nc1CS(=O)(=O)CC(=O)NCCN1CCCC1	5.6	-7.9	52.7*	-2.1	-2.8	-11.6
CC(=O)Oc1ccc(C(=O)O)cc1OC(C)=O	-4.4	13.1	-5.0	i	-1.9	-17.9
O=C(COC(=O)c1cc(-c2cccs2)nc2ccccc12)NCc1ccco1	-1.7	-44.1	6.4	0.0	13.3	-1.8
c1ccc(-n2cc(CNCCc3cscn3)c(-c3ccc4c(c3)OCO4)n2)cc1	4.7	-7.1	38.4	-0.4	-15.4	2.1
CC1CCN(c2nc3ccc(C(=O)NCCCN4CCCCC4)cc3s2)CC1	4.7	-1.5	36.9	-0.3	-13.9	5.9
CC12CCC(C(=NO)C1=NO)C2(C)C (centres undefined)	4.4	5.9	x	-1.0	-3.8	7.8
C/C(=N\NS(C)(=O)=O)c1ccccc1	-4.0	8.9	21.3	16.7*	2.9	1.4
COc1cc(/C=C/[N+](=O)[O-])ccc1OC(=O)/C=C/c1ccc(F)cc1	-3.1	6.5	5.8	-0.7	-2.6	5.3
C(=N\N1CCN(c2ccccc2)CC1)/c1ccccc1	-0.3	-5.3	25.6	i	-0.6	2.5
CCN1Cc2nnn(CC3CCCCC3)c2-c2ccccc2S1(=O)=O	x	1.6	x	x	2.1	x
CC(C)(C)c1ccc(C(=O)CSc2nc3ccccc3c(=O)[nH]2)cc1	7.6	2.4	30.9	-0.4	0.2	51.4*
Cc1cc(N2CCNC[C@@H]2C)ccc1N1CC[C@@H](O)C1	x	17.0	x	x	-3.2	x
CC(=O)Oc1oc(-c2ccccc2)nc1C=Nc1ccccc1	5.7	5.5	51.7*	-1.4	5.2	-1.4
Cc1sc2nc(COC(=O)CNC(=O)c3ccccc3Cl)[nH]c(=O)c2c1C	x	18.9	x	x	7.6	x
CC(C)=CC(=O)Nc1nnc(-c2cccnc2)s1	-7.3	4.8	53.4*	i	2.3	-1.9
COc1ccc(CN2C/C(=C/c3ccccc3)N3C(=O)C[C@@H](c4ccc5ccccc5c4)N=C23)c(OC)c1	x	2.9	x	x	-4.1	x
COc1ccc(NC(=O)Nc2ccc3c(c2)CCC3)c(OC)c1	-0.9	8.1	-10.6	i	8.9	56.5*
C#CCNC(=O)C[C@@H]1C(=O)N(CC=C)C2=CCCCC[C@]21C(=O)OC	x	-3.2	x	x	2.0	x
SMILES	Y pestis TopoI	CCHF vOTU inh	DUSP3 inh	BH1578 lux ind	PrPC TRFRET	MazF activator
O=C(N/N=C/c1ccc(Sc2nc3ccccc3s2)c([N+](=O)[O-])c1)c1ccccn1	6.5	-14.3	39.9	i	3.9	100.8*
Cc1cc(=O)n(-c2ccc(O)cc2)[nH]1	4.9	26.6	20.9	1.4	0.6	0.6
COc1ccc(NC(=O)n2ncc3c(C)cccc32)cc1	5.0	4.7	44.0	-8.3	-4.8	-6.6
COCCNC(=S)Nc1ccc(Cl)c(Cl)c1	-3.9	7.6	33.9	-0.5	10.3	5.7
CCn1c(SCC(=O)NCc2ccccc2)nc2nc3c(cc2c1=O)CCCC3	10.6	8.4	52.9*	i	2.3	5.3
Cc1cccc(NC(=O)CCS(=O)(=O)c2ccccc2)c1C	x	-3.4	x	x	-4.6	x
CC1(C)CC(NC(=O)Cc2ccc(Cl)cc2)CC(C)(C)N1	-0.1	-9.5	53.3*	i	0.5	2.2
CC(=O)Oc1cccc2c1C(=O)c1c(OC(C)=O)cc(C(=O)O)cc1C2=O	7.7	6.8	12.4	-3.0	-27.6	257.0*
